Assay results published in PubChem BioAssay (NCI).
The panel holds about 79,000 compounds, 15% with a hit somewhere; the sample as a whole holds those more often. No stated cut-off is given here; in the data, active means growth inhibition above about 70%; inactive means the rest.

Columns and labels:
[1] = NCI Yeast Anticancer Drug Screen. Data for the rad50 strain (AID 155);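 further: 0% = growth of vehicle-only cultures of the same strain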; details: S. cerevisiae rad50 strain growth inhibition; at 50.0 µM; stronger effect = higher value
How it was run: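 DNA repair mutant yeast, compound exposure, growth read-out; inhibition is taken relative to vehicle.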

[2] = NCI Yeast Anticancer Drug Screen. Data for the mec2-1 strain (AID 157); details: S. cerevisiae mec2-1 strain, at 50.0 µM, stronger effect = higher value
How it was run: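 Each compound was tested on mec2-1 yeast, a strain altered in DNA damage repair or cell cycle control. Growth inhibition is reported relative to vehicle.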

[3] = NCI Yeast Anticancer Drug Screen. Data for the sgs1 mgt1 strain (AID 161);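 further: 0% = growth of cultures given vehicle only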; details: S. cerevisiae sgs1 mgt1 strain, at 50.0 µM, stronger effect = higher value
How it was run: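 Mutant yeast exposed to compound; growth scored against vehicle-only wells.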

[4] = NCI Yeast Anticancer Drug Screen. Data for the cln2 rad14 strain (AID 165);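 further: 0% = growth equal to vehicle treated cultures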; details: S. cerevisiae cln2 rad14 strain, at 50.0 µM, stronger effect = higher value
How it was run: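 Test compounds were added to cln2 rad14 yeast cultures; inhibition of growth was then determined by comparison with vehicle treatment.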

[5] = NCI Yeast Anticancer Drug Screen. Data for the bub3 strain (AID 167); details: S. cerevisiae bub3 mutant strain, at 50.0 µM, stronger effect = higher value
How it was run: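 In this screen, a yeast mutant lacking normal mitotic checkpoint function is challenged with compound. Relative growth versus vehicle gives the inhibition value.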

[6] = NCI Yeast Anticancer Drug Screen. Data for the mlh1 rad18 strain (AID 175); details: S. cerevisiae mlh1 rad18 strain growth inhibition; at 50.0 µM; stronger effect = higher value
How it was run: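 Inhibition values reflect reduced growth of mutant yeast versus vehicle-treated controls following compound exposure; the mutations affect DNA damage repair.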

Measured: growth inhibition

CC1(C)COC(C23C4C5C2C2C3C4C52I)=N1 (stereo not given)
inactive: [1] 25.9% | [2] 12.4% | [3] 11.2% | [4] 18.2% | [5] 26.6% | [6] 16.6%

CC(=O)OC1(C)C(=O)OC/C2=C/CN(C)CCC(OC(=O)C(O)(C(C)Cl)CC1C)C2=O (stereo not given)
inactive: [1] 4.75% | [2] 2.9% | [3] -7.95% | [4] 13% | [5] -6.35% | [6] -43.9%

O=C(Nc1ccccc1)Sc1nc2ccccc2s1
inactive: [1] 24.5% | [2] 17.8% | [3] 45.5% | [4] 13.7% | [5] 53.9% | [6] 27.6%

CN(C)c1ccc(/C=C/c2ccnc3ccc(Cl)cc23)cc1
inactive: [1] 23% | [2] 22.5% | [3] 32.1% | [4] 5.85% | [5] 21.6% | [6] 34%

CSc1cccc(NC(=O)/C=C/C(=O)O)c1
inactive: [1] -3.05% | [2] 5.1% | [3] 16.3% | [4] -58.5% | [5] 6.65% | [6] -0.9%

Cc1cccc(C(=O)C(O)c2cccc(C)n2)n1 (stereo not given)
inactive: [1] 7.75% | [2] -18.4% | [3] -1.55% | [4] 8.2% | [5] -20.3% | [6] 4.4%

O=C(O[C@H]1[C@@H]2C=CO[C@@H](OC3OC(CO)C(O)C(O)C3O)[C@@H]2[C@@]2(CO)O[C@@H]12)c1ccc(O)c(O)c1 (stereo not given in full)
inactive: [1] -20.3% | [2] -40% | [3] -4.6% | [4] 3.1% | [5] -8.35% | [6] 0.4%

O=C(O)C(C(=O)O)C1CCCCCC1
inactive: [1] -34.4% | [2] -6.6% | [3] -17.9% | [4] -29.9% | [5] -1.9% | [6] 14.2%

CC1(C)C2CC3C(C2)C31C
inactive: [1] 1% | [2] 3.6% | [3] -10.2% | [4] 5.35% | [5] 1.3% | [6] -0.75%

O=c1[nH]c2cc([N+](=O)[O-])ccc2nc1/C(=N/Nc1ccccc1)C(O)c1ccco1 (stereo not given)
inactive: [1] 7.9% | [2] -17.4% | [3] 9.2% | [4] 16.2% | [5] 6.65% | [6] 25.3%

CONCc1ccc(C(=O)NC(C)C)cc1
inactive: [1] -10.6% | [2] -6.75% | [3] -5.95% | [4] -3.65% | [5] -0.3% | [6] -11.8%

[N-]=[N+]=Nc1cc(=O)n(-c2ccccc2)c2ccccc12
inactive: [1] -17.2% | [2] -22.7% | [3] -24.6% | [4] -2.8% | [5] -3.75% | [6] -22.3%

OCN(CO)c1ccc2c(c1)Cc1cc(Cl)ccc1-2
inactive: [1] 0.35% | [2] -24.1% | [3] -2.2% | [4] 22.4% | [5] 13.1% | [6] 12.7%

O=C1Cc2c([nH]c3c(Cl)cccc23)-c2ccccc2N1
inactive: [1] -4.65% | [2] 14.6% | [3] -19.2% | [4] 21.8% | [5] 4.5% | [6] -23.4%

CCCC(C)(C)O
inactive: [1] 2.15% | [2] 9.15% | [3] 22.1% | [4] -21.3% | [5] 10.4% | [6] -3.65%

Cc1nc2sccn2c1C(=O)NC(=O)Nc1ccc(Cl)cc1
inactive: [1] 0.35% | [2] -14.8% | [3] -2.75% | [4] 5.45% | [5] -9.8% | [6] -16.1%

CCOC(=O)C1=C(Nc2ccc(F)cc2)C(=O)N(C(C)(C)C)C1
inactive: [1] 8.05% | [2] 1.3% | [3] 27.5% | [4] 6.35% | [5] 31.4% | [6] 21.6%

CSCCC(NCc1c(O)ccc2ccc(=O)oc12)C(=O)O (stereo not given)
inactive: [1] -35.6% | [2] -9.1% | [3] -27.9% | [4] 7.45% | [5] 0.95% | [6] -38%

CN(C)CCCC1c2ccccc2Oc2ccc(C(F)(F)F)cc21 (stereo not given)
inactive: [1] -9.45% | [2] -28.4% | [3] -11.9% | [4] -25.1% | [5] 41.9% | [6] 31.2%

NS(=O)(=O)c1ncc(C(=O)N2CCN(Cc3ccccc3)CC2)[nH]1
inactive: [1] -6.15% | [2] -7.75% | [3] 7.2% | [4] -11.7% | [5] 1.05% | [6] 6.95%

Cc1ccc(S(=O)(=O)N/N=C(\C(=O)c2ccccc2)c2ccccc2)cc1
inactive: [1] 45% | [2] 18.2% | [3] 39.4% | [4] 28.1% | [5] 23.6% | [6] 36.6%

ON=C(C(Cl)(Cl)Cl)C(Cl)(Cl)Cl
inactive: [1] -17.2% | [2] -26% | [3] -8.35% | [4] 4.9% | [5] -11.9% | [6] -29.8%

CC1=CC(O)CC(C)(C)C1/C=C/C(C)=C/C=C/C(C)=C/C=C/C=C(C)/C=C/C=C(C)/C=C/C1=C(C)CC(O)CC1(C)C (stereo not given)
inactive: [1] 14.4% | [2] -15.4% | [3] 22.6% | [4] 16.4% | [5] -30.9% | [6] -37.1%

O=C(/C=C/c1ccc(Cl)cc1)c1ccncc1
inactive: [1] 33.5% | [2] 0% | [3] 11.6% | [4] 18% | [5] 16.1% | [6] 33.9%

c1ccc(Cc2ccc3ccccc3c2)cc1
inactive: [1] 35.3% | [2] 14.6% | [3] 11.8% | [4] -26.6% | [5] 12.2% | [6] 50.2%

O/N=C1/CCCCc2ccccc21
inactive: [1] -13.4% | [2] 0.95% | [3] -21.2% | [4] -29.7% | [5] -14.4% | [6] -15.2%

Cc1cccc(C)c1NC(=O)CNc1ncccn1
inactive: [1] -14.3% | [2] 1% | [3] 3.7% | [4] -4.7% | [5] 19.1% | [6] 4.65%

COc1ccc(-c2c(N)nc(=S)[nH]c2C(=O)O)cc1
inactive: [1] -8.65% | [2] 9.85% | [3] -9.15% | [4] -21.2% | [5] 8.75% | [6] -17.7%

CN1CC(O)c2cc(N=NC(N)=O)c(O)cc21 (stereo not given)
inactive: [1] -16.6% | [2] -9.5% | [3] -4.85% | [4] 5.85% | [5] -7.25% | [6] -2.45%

CSc1nc2ncnc(N(C)C)c2[nH]1
inactive: [1] 1.1% | [2] -11.8% | [3] -8.5% | [4] 2.45% | [5] -7.4% | [6] -16.5%

COc1ccc(OC)c(NC(=O)NN(C)C)c1
inactive: [1] -31.4% | [2] -38.8% | [3] -2.25% | [4] 7.95% | [5] -21.1% | [6] -21.6%

O=c1cc(CO)oc(C(Nc2cccc(Cl)c2)c2ccccc2)c1O (stereo not given)
inactive: [1] 34.2% | [2] -4.65% | [3] 23.1% | [4] -15.2% | [5] 10.2% | [6] 21.1%

S=c1nc[nH]c2c1ncn2C1OC(COCc2ccccc2)C(OCc2ccccc2)C1OCc1ccccc1 (stereo not given)
inactive: [1] 31.2% | [2] 15.1% | [3] 17.4% | [4] 14.7% | [5] 2.1% | [6] 5.9%

O=C(O)C(O)C(O)C(O)C(O)C(=O)O (stereo not given)
inactive: [1] 7.35% | [2] -13.1% | [3] 12% | [4] -1.55% | [5] -5.1% | [6] 3.15%

c1cc(CSSCc2ccncc2)ccn1
inactive: [1] -15% | [2] 3.15% | [3] -19.1% | [4] -13.2% | [5] -27.6% | [6] 4.75%

CC(=O)OCC1OC(n2ncnc2CI)C(OC(C)=O)C(OC(C)=O)C1OC(C)=O (stereo not given)
inactive: [1] 36.5% | [2] 8.35% | [3] 13.6% | [4] 16.9% | [5] 4.15% | [6] 21.5%

CC(C)CC1NC(=O)OC1=O (stereo not given)
inactive: [1] 6.7% | [2] 0.9% | [3] -9.7% | [4] -17.6% | [5] 1.25% | [6] 0.35%

O=c1cc(Nc2ccc(Cl)cc2)[nH]c(=O)[nH]1
inactive: [1] -1.45% | [2] -5.45% | [3] -5.55% | [4] -61.9% | [5] 6.2% | [6] -7.65%

Cc1cc(NS(=O)(=O)c2ccc(NC(=O)c3ccc(Cl)c4c(Nc5ccc(S(=O)(=O)N=C(N)N)cc5)c5ccccc5nc34)cc2)no1
inactive: [1] 29.9% | [2] 42.1% | [3] 31.6% | [4] 34.5% | [5] 26.4% | [6] 53.5%

C=CC[N+]12CC=C3COC(=O)C(C)(O)C(C)(O)C(C)C(=O)OC(CC1)C32 (stereo not given)
inactive: [1] 0.4% | [2] -0.2% | [3] 0.4% | [4] -25.9% | [5] -3.55% | [6] -5.65%
